The sample as a whole holds a higher share of hits than the screen did.
12-LOX inh: Primary qHTS assay for inhibitors of human arachidonate 12S-lipoxygenase (ALOX12): Round 2. Polyunsaturated fatty acid lipoxygenase ALOX12 (Homo sapiens), P18054. purified 12hLO, xylenol orange hydroperoxide absorbance. Potency, µM (doses to about 108 µM), without a hit: at the top dose activity change, negative = inhibition, most hits filed as inhibitors. 580,000 compounds, 1.1% hits; further: potency means the concentration at half of the fitted maximal effect
Target sequence (P18054 whole entry, looked up): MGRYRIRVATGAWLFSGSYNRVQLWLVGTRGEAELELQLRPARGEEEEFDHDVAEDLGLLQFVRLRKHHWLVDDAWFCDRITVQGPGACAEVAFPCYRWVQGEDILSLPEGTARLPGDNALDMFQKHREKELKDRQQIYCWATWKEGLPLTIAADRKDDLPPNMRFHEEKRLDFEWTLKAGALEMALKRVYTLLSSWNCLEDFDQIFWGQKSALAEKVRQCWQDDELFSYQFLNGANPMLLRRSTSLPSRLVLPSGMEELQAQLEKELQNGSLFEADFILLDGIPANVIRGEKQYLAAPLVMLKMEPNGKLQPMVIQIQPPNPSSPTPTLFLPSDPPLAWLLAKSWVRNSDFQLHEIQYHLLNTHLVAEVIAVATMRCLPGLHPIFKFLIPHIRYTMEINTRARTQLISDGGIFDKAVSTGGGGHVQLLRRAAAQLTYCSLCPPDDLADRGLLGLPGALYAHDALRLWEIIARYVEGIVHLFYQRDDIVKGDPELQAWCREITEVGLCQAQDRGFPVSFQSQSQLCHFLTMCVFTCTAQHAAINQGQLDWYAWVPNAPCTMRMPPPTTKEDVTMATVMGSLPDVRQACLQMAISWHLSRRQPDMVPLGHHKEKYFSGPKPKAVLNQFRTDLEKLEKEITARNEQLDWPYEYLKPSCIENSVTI
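Hydroperoxide product was detected by ferrous iron/xylenol orange as the 573 to 405 nm absorbance ratio. Arachidonic acid at 40 uM (final) was turned over for 30 min at room temperature by 150 nM human 12hLO, pH 7.0 Hepes buffer, after 15 min compound preincubation.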
TDP1 cell noCPT: qHTS for Inhibitors of human tyrosyl-DNA phosphodiesterase 1 (TDP1): qHTS in cells in absence of CPT | DT40 Tdp1-/- hTDP1 cells, no CPT, ATP luminescence, 48 h | Potency, µM (series often up to 46.2 µM), without a hit: at the top dose activity change, negative = growth inhibition, hits mostly inhibitors | 420,000 compounds, 15% hits | AID 686978, 2013; further: potency means the concentration at half of the fitted maximal effect; nearly all actives have a fitted effect of over 55% in size
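A cellular qHTS used chicken DT40 cells lacking endogenous Tdp1 but carrying stably transfected human TDP1. Compounds were applied without camptothecin, and cell growth kinetics were judged by ATP-dependent luminescence after ≥48 hr.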
HT1080-NT tox: qHTS for induction of synthetic lethality in tumor cells producing 2HG: qHTS for the HT-1080-NT fibrosarcoma cell line | HT-1080-NT fibrosarcoma viability, CellTiter-Glo ATP luminescence, 48 h | Potency, µM (doses to about 46.1 µM), without a hit: top-dose activity, negative = less viability, most hits filed as cytotoxic | 360,000 compounds, 1.6% hits;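 further: NT is the 2HG producing partner of a matched IDH1 knockdown line; potency means the concentration at half of the fitted maximal effect; 0% = DMSO-treated cells and -100% = media-only wells without cells; nearly all actives have a fitted effect of over 55% in size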
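Read-out is CellTiter-Glo luminescence after 10 minutes at room temperature, following 48 hours' compound treatment of HT-1080-NT cells (750 cells/well, RPMI, 5% FBS, 37 degrees C).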
TDP1 cell CPT: qHTS for Inhibitors of human tyrosyl-DNA phosphodiesterase 1 (TDP1): qHTS in cells in presence of CPT | Potency, µM (titrated, usually from 46.2 µM), for the others: at the highest dose activity change, negative = growth inhibition, hits mostly inhibitors | chicken DT40 Tdp1-/-;hTDP1 cells + 20 nM CPT, ATP luminescence, 48 h | 420,000 compounds, 12% hits; further: potency means the concentration at half of the fitted maximal effect; nearly all actives have a fitted effect of over 55% in size
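Cell growth measured by CellTiter-Glo luminescence after a minimum 48 h, 37 C compound exposure with 20 nM CPT in Tdp1-knockout DT40 cells stably expressing hTDP1, seeded 400/well; qHTS titration format.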
IL-1B inflam inh: qHTS for Inhibitors of Inflammasome Signaling: IL-1-beta AlphaLISA Primary Screen; THP-1 LPS/ATP IL-1B secretion, AlphaLISA, 16 h; hits give low values; activity change, % at 57.5 µM; 360,000 compounds, 4.7% hits; in the data active means activity change below about -50%; inconclusive means mostly about -30% to -49%
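Secreted IL-1B measured by AlphaLISA bead assay after 16 h compound exposure of THP-1 cells; compounds (final up to 57.5 uM) added 1 h before LPS (250 ng/mL) and ATP (1.25 mM) stimulation; lower signal means less secretion.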
HT1080 IDH1KD tx: qHTS for induction of synthetic lethality in tumor cells producing 2HG: qHTS for the HT-1080-IDH1KD cell line. AID 686971, 2013. Potency, µM (highest dose often 46.1 µM), for the others: top-dose activity, negative = toxicity, usual class: cytotoxic. 360,000 compounds, 2% hits. HT-1080 IDH1 knockdown viability, ATP luminescence, 48 h;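 further: potency means the concentration at half of the fitted maximal effect; 0% = DMSO wells and -100% = cell-free medium wells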
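IDH1KD HT-1080 cells, 750/well, RPMI + 5% FBS; compound pinned after 2 h settling; 48 h, 37 °C; CellTiter-Glo luminescence; % activity normalised to DMSO and no-cell wells; curves fitted, classed by r2 and efficacy.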
The depositor's hits bear a star; [ ] = dose if it differs, or a comment. Unless noted, the call rests on the fitted dose curve; in most records, active means well fitted curve in the direction sought with a large enough effect; inconclusive means small, poorly fitted or top-dose-only effect, or another doubt; inactive means no such curve, though single readings can be large; an effect the other way counts as inactive or inconclusive. Unless noted, on the % scale 0 is the no-effect control and ±100 the full control effect.

How did CCOC(=O)c1[nH]c2c(c1-c1ccccc1)C(=O)CC(c1ccc(OCC)cc1)C2 (centres undefined) do in these assays?
12-LOX inh: 340%; TDP1 cell noCPT: -1%; HT1080-NT tox: -17%; TDP1 cell CPT: -25%; IL-1B inflam inh: -14; HT1080 IDH1KD tx: -21%

Results for Cc1ccc(-n2ncc(C(=O)NCc3ccco3)c2C2CCN(C(=O)OC(C)(C)C)CC2)cc1C ?
12-LOX inh: -4%; TDP1 cell noCPT: inconclusive; TDP1 cell CPT: 16µM*

Results for Cc1ccc(OCc2cc(C(=O)NCc3cn4ccccc4n3)no2)cc1C ?
12-LOX inh: 0%; TDP1 cell noCPT: 15%; HT1080-NT tox: 12%; TDP1 cell CPT: -23%; IL-1B inflam inh: -9; HT1080 IDH1KD tx: -1%

How did CCC1CCc2sc(C(=O)N(C)CC(=O)Nc3ccc(OC)cc3)cc2C1 (centres undefined) do in these assays?
12-LOX inh: -25%; TDP1 cell noCPT: 21µM*; HT1080-NT tox: 6%; TDP1 cell CPT: inconclusive; IL-1B inflam inh: -3; HT1080 IDH1KD tx: 22%

Results for Cc1ccc(C)c(OCCn2cc(/C=C(/C#N)C(=O)NCC3CCCO3)c3ccccc32)c1 (centres undefined) ?
12-LOX inh: -22%; TDP1 cell noCPT: inconclusive; HT1080-NT tox: -8%; TDP1 cell CPT: 16µM*; IL-1B inflam inh: 0; HT1080 IDH1KD tx: -12%

How did COc1c(C)cccc1C(=O)Nc1ccc(-c2nc3ccccc3s2)c(Cl)c1 do in these assays?
12-LOX inh: 0%; TDP1 cell noCPT: 12µM*; TDP1 cell CPT: inconclusive

How did Cc1ccc(S(=O)(=O)N2CCN(C(=O)CCn3cncn3)CC2)cc1 do in these assays?
12-LOX inh: 214%; TDP1 cell noCPT: 2%; HT1080-NT tox: 3%; TDP1 cell CPT: 22%; IL-1B inflam inh: -3; HT1080 IDH1KD tx: 6%

Results for O=C(/C=C/c1ccc(O)c(O)c1)c1ccccc1O ?
12-LOX inh: 7.1µM*; TDP1 cell noCPT: inconclusive; HT1080-NT tox: -7%; TDP1 cell CPT: 12µM*; IL-1B inflam inh: -93*; HT1080 IDH1KD tx: -24%

What do the screens show for `CNC(=O)CCN(C)C(=O)Nc1ccc(C(F)(F)F)cc1`?
12-LOX inh: 18%

Results for CN(CC(=O)NC(N)=O)Cc1ccsc1 ?
12-LOX inh: 82%

How did S=C(NCCc1ccccc1)NCC(c1ccco1)N1CCCCC1 (centres undefined) do in these assays?
12-LOX inh: inconclusive; TDP1 cell noCPT: 23µM*; HT1080-NT tox: 4%; TDP1 cell CPT: inconclusive; IL-1B inflam inh: inconclusive; HT1080 IDH1KD tx: -18%

How did C#CCNC(=O)C[C@@H]1c2nc(NC(=O)C3CCCCC3)sc2C[C@@H]2[C@](C)(CO)[C@H](O)CC[C@]21C do in these assays?
12-LOX inh: 11%

What do the screens show for `COc1cc(OC)c(NC(=O)Cn2c(=O)oc3cc(S(=O)(=O)N4CCCC4)ccc32)cc1Cl`?
12-LOX inh: inconclusive; TDP1 cell noCPT: 18µM*; TDP1 cell CPT: inconclusive

How did C(=N\N1CCN(C2c3ccccc3-c3ccccc32)CC1)/c1ccncc1 do in these assays?
12-LOX inh: 0%; TDP1 cell noCPT: inconclusive; HT1080-NT tox: 0%; TDP1 cell CPT: inconclusive; IL-1B inflam inh: -21; HT1080 IDH1KD tx: -1%

What do the screens show for `O=Cc1ccc(OCc2ccccc2)c(Cl)c1`?
12-LOX inh: 14%

How did CCn1c(SCC(=O)NNC(=O)c2ccc(C)cc2)nnc1C(C)C do in these assays?
12-LOX inh: -14%; TDP1 cell noCPT: 10µM*; HT1080-NT tox: -6%; TDP1 cell CPT: inconclusive; IL-1B inflam inh: 1; HT1080 IDH1KD tx: -8%

Results for CCOC(=O)C1(Cc2ccc(OC)cc2)CCN(C(=O)c2cccc3nccnc23)CC1 ?
12-LOX inh: -22%; TDP1 cell noCPT: -20%; HT1080-NT tox: -3%; TDP1 cell CPT: -15%; IL-1B inflam inh: 26; HT1080 IDH1KD tx: -2%

Results for OC1c2cc(Br)ccc2N=C2CCCN21 (centres undefined) ?
12-LOX inh: -1%; TDP1 cell noCPT: 18µM*; HT1080-NT tox: inconclusive; TDP1 cell CPT: 12µM*; IL-1B inflam inh: -97*; HT1080 IDH1KD tx: -12%

What do the screens show for `COc1cc(NS(=O)(=O)c2ccc(C)cc2)c2ncccc2c1`?
TDP1 cell noCPT: 1.2µM*; HT1080-NT tox: -30%; TDP1 cell CPT: 0.82µM*; IL-1B inflam inh: 54; HT1080 IDH1KD tx: inconclusive

What do the screens show for `NC(=O)C(Oc1ccccc1Cl)c1ccccc1` (centres undefined)?
12-LOX inh: 33%

What do the screens show for `CC(C)CC(=O)Nc1nc(=S)ss1`?
12-LOX inh: inconclusive; TDP1 cell noCPT: 10µM*; HT1080-NT tox: -2%; TDP1 cell CPT: inconclusive; IL-1B inflam inh: -1; HT1080 IDH1KD tx: -2%[9.24 µM]

What do the screens show for `O=C(c1ccoc1)N1CCC2(CC1)CN(Cc1ccccc1)CC2CO` (centres undefined)?
12-LOX inh: 27%

What do the screens show for `O=C(CN1C2=NCCN2c2ccccc21)c1ccc2c(c1)OCO2`?
12-LOX inh: 6%; TDP1 cell noCPT: inconclusive; HT1080-NT tox: 0%; TDP1 cell CPT: inconclusive; IL-1B inflam inh: -81*; HT1080 IDH1KD tx: inconclusive

What do the screens show for `CCN(CC(=O)Nc1c(F)cccc1F)C(=O)c1nn(Cc2ccccc2)c(=O)c2ccccc12`?
12-LOX inh: 9%

What do the screens show for `COc1cccc(-n2nnnc2SCC(=O)Nc2cccc(NC(C)=O)c2)c1`?
12-LOX inh: 17%; TDP1 cell noCPT: -19%; HT1080-NT tox: -8%; TDP1 cell CPT: -19%; IL-1B inflam inh: inconclusive; HT1080 IDH1KD tx: -21%

What do the screens show for `O=C(CSc1nnnn1-c1ccc2c(c1)OCO2)NCc1ccccc1`?
12-LOX inh: -2%; TDP1 cell noCPT: 15µM*; HT1080-NT tox: inconclusive; TDP1 cell CPT: 15µM*; IL-1B inflam inh: 86; HT1080 IDH1KD tx: 13µM*

Results for CCSc1nnc2c(n1)OC(c1ccc(C)cc1)N(C(C)=O)c1ccccc1-2 (centres undefined) ?
12-LOX inh: 0%; TDP1 cell noCPT: inconclusive; TDP1 cell CPT: inconclusive

How did Oc1ccc(-c2cn3ccccc3n2)cc1O do in these assays?
12-LOX inh: -158%; TDP1 cell noCPT: 13µM*; HT1080-NT tox: -9%; TDP1 cell CPT: 26µM*; IL-1B inflam inh: 4; HT1080 IDH1KD tx: -9%
